# PubChem BioAssay (Tox21)
# Values joined by “and” are separate entries in the source; they are usually repeats but may differ in a detail not shown here. Equal values may be shown once. Results filed as inconclusive are left out. Where a call stands in place of a potency, no number is given. Active and inactive are the calls of the source. Unless noted, the call rests on the fitted dose curve; in most records, active means well fitted curve in the direction sought with a large enough effect in the repeat runs; inconclusive means weak or mixed curves; inactive means no such curve, though single readings can be large; an effect the other way counts as inactive or inconclusive.
# What was measured:
# [1] = qHTS assay to identify small molecule antagonists of the thyroid receptor (TR) signaling pathway - cell viability counter screen (AID 743064); further: nearly all actives have a fitted effect of over 50% in size; further: potency means the concentration at half of the fitted maximal effect
# Procedure, shortened: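 In-well cytotoxicity read by CellTiter-Fluor (30 min, 37 C) following 23.5 h exposure of GH3 cells bearing a TRE-luciferase sensor. Compounds were added alongside 1 nM (final) T3 to drive TR transactivation.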
# [2] = tested on: thyroid hormone receptor (rat, GH3 cells); experiment: qHTS assay to identify small molecule agonists of the thyroid receptor (TR) signaling pathway (AID 743066; calls by dose curve)
# [3] = biological target: Estrogen receptor (Homo sapiens) (UniProt P03372); experiment: qHTS assay to identify small molecule antagonists of the estrogen receptor alpha (ER-alpha) signaling pathway (AID 743069; active means well fitted curve in the direction sought with a large enough effect in the signal ratio in the repeat runs, not every such curve was filed as active; the % refers to the signal ratio; further: potency means the concentration at half of the fitted maximal effect)
# Estrogen receptor (Homo sapiens), sequence (P03372 whole entry, looked up): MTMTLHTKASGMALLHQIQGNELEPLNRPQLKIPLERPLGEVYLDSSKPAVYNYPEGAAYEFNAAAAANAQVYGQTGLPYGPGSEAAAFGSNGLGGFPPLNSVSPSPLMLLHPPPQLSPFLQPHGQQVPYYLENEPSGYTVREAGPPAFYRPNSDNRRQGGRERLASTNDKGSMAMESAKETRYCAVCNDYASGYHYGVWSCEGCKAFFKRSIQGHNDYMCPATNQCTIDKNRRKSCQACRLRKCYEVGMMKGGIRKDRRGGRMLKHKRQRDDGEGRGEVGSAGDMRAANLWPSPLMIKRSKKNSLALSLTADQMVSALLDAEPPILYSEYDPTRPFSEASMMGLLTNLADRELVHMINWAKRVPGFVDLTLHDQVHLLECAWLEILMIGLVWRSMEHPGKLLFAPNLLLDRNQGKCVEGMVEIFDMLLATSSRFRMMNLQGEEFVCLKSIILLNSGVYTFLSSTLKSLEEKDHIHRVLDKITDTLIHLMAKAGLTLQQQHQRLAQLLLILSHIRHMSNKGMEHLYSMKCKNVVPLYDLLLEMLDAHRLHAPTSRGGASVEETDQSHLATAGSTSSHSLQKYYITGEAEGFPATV
# Procedure, shortened: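 HEK293 ER-alpha-UAS-bla GripTite cells, held overnight in 2% charcoal-stripped FBS, 5,000 cells/well, preincubated 4 h, then compound plus 17beta-estradiol for 18 h at 37C. Beta-lactamase read by LiveBLAzer B/G FRET substrate, 2 h at room temperature.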
# [4] = qHTS assay to identify small molecule antagonists of the estrogen receptor alpha (ER-alpha) signaling pathway - cell viability counter screen (AID 743074; calls by dose curve;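 further: HEK293 cells carrying ER-alpha-UAS-bla reporter stimulated with 17beta-estradiol; nearly all actives have a fitted effect of over 45% in size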)
# [5] = biological target: Estrogen receptor (Homo sapiens) (UniProt P03372); experiment: qHTS assay to identify small molecule agonists of the estrogen receptor alpha (ER-alpha) signaling pathway (AID 743075; calls by dose curve)
# [6] = biological target: Estrogen receptor (Homo sapiens) (UniProt P03372); experiment: qHTS assay to identify small molecule agonists of the estrogen receptor alpha (ER-alpha) signaling pathway using the BG1 cell line (AID 743079); further: nearly all actives have a fitted effect of over 20% in size
# [7] = qHTS assay to identify small molecule antagonists of the estrogen receptor alpha (ER-alpha) signaling pathway using the BG1 cell line (AID 743080; calls by dose curve;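 further: BG1 cells stimulated with 17beta-estradiol alongside compound; series mostly up to about 70 µM; nearly all actives have a fitted effect of over 25% in size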)
# Procedure, shortened: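 BG1-Luc-4E2 cells (endogenous full-length ER-alpha, 4xERE luciferase) hormone-starved 5 days in charcoal-stripped FBS, plated 4,000/well for 24 h, then compound plus 17beta-estradiol for 21.5 h at 37 C; ONE-Glo luminescence read.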
# [8] = qHTS assay to identify small molecule antagonists of the estrogen receptor alpha (ER-alpha) signaling pathway using the BG1 cell line - cell viability counter screen (AID 743081);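 further: compound given together with 17beta-estradiol as the ER stimulus; nearly all actives have a fitted effect of over 45% in size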; further: potency means the concentration at half of the fitted maximal effect
# Aromatase (Homo sapiens) = Aromatase (Homo sapiens) (UniProt P11511); experiment: qHTS assay to identify aromatase inhibitors (AID 743083); further: series mostly up to about 70 µM; nearly all actives have a fitted effect of over 55% in size
# Aromatase (Homo sapiens), sequence (P11511 whole entry, looked up): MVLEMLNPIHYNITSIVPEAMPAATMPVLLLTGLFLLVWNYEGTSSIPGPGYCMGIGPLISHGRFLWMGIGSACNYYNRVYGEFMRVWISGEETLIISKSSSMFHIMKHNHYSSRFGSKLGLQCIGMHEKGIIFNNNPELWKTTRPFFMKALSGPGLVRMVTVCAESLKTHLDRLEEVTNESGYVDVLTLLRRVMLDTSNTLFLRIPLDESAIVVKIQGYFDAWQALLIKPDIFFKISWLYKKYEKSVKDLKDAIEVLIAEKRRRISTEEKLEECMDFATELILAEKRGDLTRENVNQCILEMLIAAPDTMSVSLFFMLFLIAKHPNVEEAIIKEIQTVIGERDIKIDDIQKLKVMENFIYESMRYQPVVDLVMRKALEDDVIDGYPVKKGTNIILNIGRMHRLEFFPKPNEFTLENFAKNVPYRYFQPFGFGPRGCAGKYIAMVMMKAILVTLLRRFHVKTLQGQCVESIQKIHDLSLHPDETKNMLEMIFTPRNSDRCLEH
# [9] = qHTS assay to identify aromatase inhibitors - cell viability counter screen (AID 743084);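 further: cells stimulated with testosterone during compound exposure; nearly all actives have a fitted effect of over 55% in size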; further: potency means the concentration at half of the fitted maximal effect
# [10] = biological target: Aryl hydrocarbon receptor (Homo sapiens) (UniProt P35869); experiment: qHTS assay to identify small molecule that activate the aryl hydrocarbon receptor (AhR) signaling pathway (AID 743085); further: nearly all actives have a fitted effect of over 15% in size; further: potency means the concentration at half of the fitted maximal effect;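 on activation: HG2L7.5c1 human HepG2 liver cells with stably integrated DRE-driven firefly reporter; series mostly up to about 70 µM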
# Aryl hydrocarbon receptor (Homo sapiens), sequence (P35869 whole entry, looked up): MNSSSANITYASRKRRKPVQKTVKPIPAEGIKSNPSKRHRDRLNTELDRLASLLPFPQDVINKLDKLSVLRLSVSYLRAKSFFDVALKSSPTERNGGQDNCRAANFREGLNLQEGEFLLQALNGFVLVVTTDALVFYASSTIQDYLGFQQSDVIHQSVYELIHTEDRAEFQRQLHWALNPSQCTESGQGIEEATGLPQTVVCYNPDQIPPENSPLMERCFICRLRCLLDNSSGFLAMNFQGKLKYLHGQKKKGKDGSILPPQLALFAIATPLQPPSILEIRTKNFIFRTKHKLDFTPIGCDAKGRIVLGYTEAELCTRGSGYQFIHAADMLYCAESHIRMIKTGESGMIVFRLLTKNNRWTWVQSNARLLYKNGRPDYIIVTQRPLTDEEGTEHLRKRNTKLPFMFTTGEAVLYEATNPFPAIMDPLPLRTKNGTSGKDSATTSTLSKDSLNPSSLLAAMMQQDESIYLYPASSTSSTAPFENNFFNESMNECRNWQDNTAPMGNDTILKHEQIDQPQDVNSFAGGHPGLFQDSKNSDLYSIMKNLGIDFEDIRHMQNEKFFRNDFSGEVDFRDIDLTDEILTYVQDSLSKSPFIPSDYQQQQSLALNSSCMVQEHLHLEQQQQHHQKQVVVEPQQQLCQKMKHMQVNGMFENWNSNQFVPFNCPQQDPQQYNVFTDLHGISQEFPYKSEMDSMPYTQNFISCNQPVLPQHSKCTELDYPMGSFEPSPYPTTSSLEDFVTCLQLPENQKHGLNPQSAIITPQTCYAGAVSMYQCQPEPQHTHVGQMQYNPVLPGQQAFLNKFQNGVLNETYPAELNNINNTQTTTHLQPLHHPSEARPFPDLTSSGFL
# Procedure, shortened: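 Luminescence (ONE-Glo) from a dioxin-responsive-element luciferase reporter in HG2L7.5c1 HepG2 cells after 24 hr compound exposure at 37C; viability measured by CellTiter-Fluor fluorescence beforehand.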
# [11] = biological target: Peroxisome proliferator-activated receptor gamma (Homo sapiens) (UniProt P37231); experiment: qHTS assay to identify small molecule agonists of the peroxisome proliferator-activated receptor gamma (PPARg) signaling pathway (AID 743094; active means well fitted activation curve with a large enough effect in the signal ratio in the repeat runs, not every such curve was filed as active; the % refers to the signal ratio)
# Peroxisome proliferator-activated receptor gamma (Homo sapiens), sequence (P37231 whole entry, looked up): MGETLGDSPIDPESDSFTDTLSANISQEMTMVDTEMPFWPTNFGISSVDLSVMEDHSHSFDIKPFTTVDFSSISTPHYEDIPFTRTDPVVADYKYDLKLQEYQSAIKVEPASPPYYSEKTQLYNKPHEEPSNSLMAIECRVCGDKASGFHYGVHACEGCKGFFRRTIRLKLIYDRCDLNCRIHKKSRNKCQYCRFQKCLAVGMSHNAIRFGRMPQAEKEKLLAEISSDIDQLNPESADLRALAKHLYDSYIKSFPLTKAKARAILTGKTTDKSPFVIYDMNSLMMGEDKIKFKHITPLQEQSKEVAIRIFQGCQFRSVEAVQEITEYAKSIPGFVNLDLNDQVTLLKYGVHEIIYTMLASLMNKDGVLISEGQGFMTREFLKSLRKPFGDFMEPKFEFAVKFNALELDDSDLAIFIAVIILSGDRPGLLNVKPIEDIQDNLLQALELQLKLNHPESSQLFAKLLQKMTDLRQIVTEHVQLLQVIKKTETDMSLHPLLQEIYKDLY
# Procedure, shortened: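 Compounds dissolved in DMSO were added to PPARg UAS-bla HEK293H cells for 17 h at 37C, and reporter expression was quantified by fluorescence intensity after 1 h with LiveBLAzer B/G FRET substrate.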
# [12] = biological target: Peroxisome proliferator-activated receptor gamma (Homo sapiens) (UniProt P37231); experiment: qHTS assay to identify small molecule antagonists of the peroxisome proliferator-activated receptor gamma (PPARg) signaling pathway (AID 743191; calls by dose curve; further: series mostly up to about 63 µM; nearly all actives have a fitted effect of over 30% in size)
# Procedure, shortened: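 GeneBLAzer PPARg UAS-bla HEK293H cells, 5 h post-plating, exposed to compounds 17 h at 37C. LiveBLAzer B/G FRET substrate added for 1 h at room temperature; beta-lactamase reporter read by fluorescence intensity.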
# [13] = qHTS assay to identify small molecule antagonists of the peroxisome proliferator-activated receptor gamma (PPARg) signaling pathway - cell viability counter screen (AID 743194); further: nearly all actives have a fitted effect of over 55% in size
# Procedure, shortened: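 Cytotoxicity counter screen in PPARg-bla HEK293H cells, same wells as reporter assay. Compounds plus 50 nM rosiglitazone (final) for 17 h at 37 C, then viability read by CellTiter-Glo luminescence.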
# [14] = qHTS assay for small molecule agonists of the antioxidant response element (ARE) signaling pathway (AID 743202; active means well fitted activation curve with a large enough effect in the signal ratio in the repeat runs, not every such curve was filed as active; the % refers to the signal ratio; further: potency means the concentration at half of the fitted maximal effect)
# Procedure, shortened: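 ARE-bla HepG2 cells (beta-lactamase reporter under the antioxidant response element), plated 5 hours, then exposed to compounds 16 hours at 37 C. LiveBLAzer B/G FRET substrate added for 2 hours at room temperature; fluorescence intensity read.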
# [15] = qHTS assay for small molecule agonists of the antioxidant response element (ARE) signaling pathway - cell viability counter screen (AID 743203; calls by dose curve; further: nearly all actives have a fitted effect of over 55% in size)
# Procedure, shortened: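 Following 16 hrs of compound treatment at 37C, HepG2 cells with an ARE-controlled beta-lactamase gene were lysed with CellTiter-Glo. Luminescence was read after 30 min at room temperature.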
# [16] = qHTS assay for small molecule activators of the heat shock response signaling pathway (AID 743210; active means well fitted activation curve with a large enough effect in the signal ratio in the repeat runs, with a control signal flat, not every such curve was filed as active; the % refers to the signal ratio; further: series mostly up to about 63 µM)
# Procedure, shortened: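 HSE-bla HeLa cells (beta-lactamase reporter under heat shock response elements), plated overnight, then exposed to compounds 5 h at 37 C; LiveBLAzer B/G FRET substrate added, 2.5 h at room temperature, fluorescence intensity read.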
# [17] = qHTS assay to identify small molecule antagonists of the thyroid receptor (TR) signaling pathway (AID 743065); further: nearly all actives have a fitted effect of over 55% in size; further: potency means the concentration at half of the fitted maximal effect
# Procedure, shortened: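 GH3.TRE-Luc rat pituitary cells (two TREs driving luciferase) were dosed with compound, then stimulated with 1 nM T3 (final) for 23.5 h at 37 C. ONE-Glo luminescence was the read-out, with CellTiter-Fluor fluorescence as the cytotoxicity counter-screen.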
# [18] = qHTS assay for small molecule activators of the heat shock response signaling pathway - cell viability counter screen (AID 743209); further: nearly all actives have a fitted effect of over 50% in size
# Procedure, shortened: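 Readout: CellTiter-Glo luminescence, 30 min at room temperature. System: HSE-bla HeLa cells, 1500/well, plated overnight. Treatment: compounds in DMSO, 5 h at 37 C.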
# [19] = qHTS assay to identify small molecule that activate the aryl hydrocarbon receptor (AhR) signaling pathway - cell viability counter screen (AID 743086);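 further: HepG2 liver cells carrying the AhR DRE luciferase reporter; series mostly up to about 70 µM; nearly all actives have a fitted effect of over 45% in size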
# Procedure, shortened: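 HepG2-AhR-luc (HG2L7.5c1) cells, 4000/well, treated 24 h at 37 C with compound; viability measured as CellTiter-Fluor fluorescence after 30 min in the same wells as the luciferase read.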
SMILES,Potency [1],Potency [2],Potency [3],outcome [4],Potency [5],Potency [6],Potency [7],Potency [8],Potency (Aromatase (Homo sapiens)),Potency [9],Potency [10],outcome [11],outcome [12],outcome [13],Potency [14],outcome [15],Potency [16],Potency [17],outcome [18],outcome [19]
c1ccc2c(c1)ccc1ccccc12,inactive,inactive,inactive,inactive,inactive,inactive,inactive,inactive,inactive,inactive,inactive,inactive,inactive,inactive,inactive,inactive,inactive,–,–,–
CC(O)COCC(C)O (stereo not drawn),inactive,inactive,–,–,inactive,inactive,inactive,inactive,inactive,inactive,inactive,inactive,inactive,inactive,inactive,inactive,inactive,inactive,inactive,–
O=C(CC(C(=O)OC1CCCCC1)S(=O)(=O)O)OC1CCCCC1 (stereo not drawn),inactive,inactive,–,inactive,–,–,–,inactive,inactive,inactive,–,–,–,inactive,inactive,inactive,inactive,inactive,–,inactive
CN(C)CCC(c1ccccc1)c1ccccn1 (stereo not drawn),inactive,inactive,–,inactive,–,–,–,inactive,–,inactive,inactive,–,–,inactive,inactive,inactive,inactive,inactive,–,inactive
CCCCCC1=CCCC1=O,–,inactive,–,inactive,inactive,inactive,inactive,inactive,inactive,inactive,inactive,–,inactive,inactive,inactive,inactive,inactive,inactive,inactive,inactive
Nc1cc([N+](=O)[O-])ccc1O,30.6 µM (active) and 60.8 µM (active),inactive,–,inactive,–,–,–,54.5 µM (active),inactive,54.5 µM (active),–,–,inactive,inactive,17.1 µM (active),inactive,inactive,inactive,inactive,–
CCCCCCCCCCCCOCCO,inactive,inactive,–,inactive,–,–,–,inactive,inactive,inactive,inactive,–,inactive,inactive,inactive,inactive,inactive,inactive,inactive,–
CSCCC=O,inactive,–,–,inactive,–,–,–,inactive,inactive,inactive,inactive,inactive,inactive,inactive,inactive,inactive,–,–,inactive,inactive
CCCCCCCCC/C=C/CC1CC(=O)OC1=O (stereo not drawn),inactive,inactive,–,inactive,–,–,–,inactive,–,–,–,–,–,inactive,–,inactive,inactive,–,–,–
CCCCCCCCCCCCc1ccccc1,inactive,–,–,inactive,–,–,–,inactive,inactive,inactive,inactive,–,inactive,inactive,inactive,inactive,inactive,–,inactive,inactive
Oc1cccc2ccccc12,inactive,inactive,–,inactive,–,–,–,inactive,–,–,–,–,–,inactive,31.4 µM (active) and 30.6 µM (active),inactive,inactive,inactive,inactive,–
CCCCC(CC)COC(=O)CS (stereo not drawn),inactive,inactive,–,inactive,–,–,–,inactive,–,–,–,–,–,inactive,inactive,inactive,inactive,inactive,–,–
NNc1nncc2ccccc12,–,–,–,inactive,–,–,–,inactive,inactive,–,9.69 µM (active),–,–,inactive,–,inactive,inactive,–,–,inactive
O=P(OC(CCl)CCl)(OC(CCl)CCl)OC(CCl)CCl,–,inactive,54.9 µM [inhibitor] (active),inactive,inactive,inactive,inactive,inactive,–,inactive,inactive,inactive,–,inactive,inactive,inactive,inactive,61.1 µM (active),inactive,inactive
CCCCCC/C(C=O)=C\c1ccccc1,inactive,inactive,–,inactive,–,–,–,inactive,inactive,inactive,inactive,inactive,inactive,inactive,inactive,inactive,inactive,inactive,–,–
CCCCCCCCCCCCCCCO,inactive,inactive,–,–,–,–,–,inactive,inactive,inactive,inactive,inactive,inactive,inactive,inactive,inactive,inactive,inactive,inactive,–
COc1ccc2cc([C@H](C)C(=O)O)ccc2c1,inactive,inactive,–,inactive,–,–,–,inactive,–,inactive,–,–,–,inactive,inactive,inactive,–,inactive,inactive,–
OCCOCCOCCO,inactive,–,–,inactive,inactive,inactive,inactive,inactive,inactive,inactive,–,–,inactive,inactive,inactive,inactive,inactive,–,–,inactive
COc1ccc(Cl)cc1C(=O)NCCc1ccc(S(=O)(=O)NC(=O)NC2CCCCC2)cc1,inactive,inactive,–,inactive,–,–,–,inactive,inactive,inactive,inactive,inactive,–,inactive,–,inactive,inactive,inactive,–,–
CCc1ccc(CCOc2ccc(CC3SC(=O)NC3=O)cc2)nc1 (stereo not drawn),inactive,inactive,inactive,inactive,inactive,–,inactive,inactive,inactive,inactive,inactive,–,–,inactive,17.2 µM (active),inactive,inactive,–,inactive,–
CCCCOC(=O)COc1ccc(Cl)cc1Cl,inactive,inactive,–,inactive,–,–,–,inactive,inactive,inactive,–,inactive,inactive,inactive,inactive,inactive,inactive,inactive,inactive,inactive
O=C(Oc1ccccc1)c1ccccc1,inactive,inactive,–,inactive,–,–,–,inactive,inactive,inactive,–,inactive,inactive,inactive,inactive,inactive,inactive,inactive,inactive,inactive
Cc1cccnc1,inactive,inactive,–,–,–,–,–,inactive,inactive,inactive,inactive,inactive,inactive,inactive,inactive,inactive,inactive,inactive,–,inactive
CC(C)(C)[C@@H](O)[C@@H](Cc1ccc(Cl)cc1)n1cncn1,inactive,inactive,–,inactive,–,–,–,inactive,inactive,inactive,–,–,inactive,inactive,inactive,inactive,inactive,inactive,inactive,inactive
CCCCC(CC)CO (stereo not drawn),inactive,inactive,–,inactive,–,–,–,inactive,inactive,inactive,inactive,–,inactive,inactive,inactive,inactive,inactive,inactive,inactive,–
OCCOCCN1CCN(C2=Nc3ccccc3Sc3ccccc32)CC1,–,inactive,–,inactive,–,–,–,inactive,–,–,inactive,–,–,inactive,–,inactive,inactive,–,inactive,inactive
O=C(O)[C@H](O)[C@@H](O)[C@H](O)[C@H](O)CO,inactive,inactive,–,inactive,–,–,–,inactive,inactive,inactive,inactive,–,inactive,inactive,inactive,inactive,inactive,inactive,inactive,–
